Screening data from PubChem.
Only some compounds are listed: those with a hit (about 28% of all), similar ones and a draw of the others.
CD11b adhes enh: increases human CD11b/CD18 adhesion to fibrinogen; AID 1499; K562 CD11b/CD18 adhesion to fibrinogen, ATPlite luminescence; P05107+P11215; activation, % at 10 µM; actives 0.07% (n = 93,000);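 active = 10 µM primary screen giving 50% or more activity, confirmed by 40% or more on retest at that dose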
CYP2C19 inhib: human CYP2C19 inhibition. P33261. CYP2C19 Supersomes, luciferin-H EGE luminescence, 30 min. inhibition, % at 5 µM. actives 21% (n = 96,000);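 active = CYP2C19 inhibition above a set limit at 5 µM in the primary screen, cut at about 50% in these data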;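 also: plate controls were negative control wells for no effect and 2.5 mM tranylcypromine positive control for full effect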
CYP2C9 act: increases human cytochrome P450 2C9 activity | actives 1.4% (n = 96,000) | recombinant CYP2C9, luciferin-H conversion, luminescence; hits give high values; factor 1 = untreated enzyme, 0 = blocked | activation factor at 5 µM;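 active = activation factor of 2 or more for CYP2C9 at a 5 µM dose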;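 also: 0 = sulfaphenazole-blocked wells and 1 = vehicle-only wells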
Target sequence (P11712 whole entry, looked up): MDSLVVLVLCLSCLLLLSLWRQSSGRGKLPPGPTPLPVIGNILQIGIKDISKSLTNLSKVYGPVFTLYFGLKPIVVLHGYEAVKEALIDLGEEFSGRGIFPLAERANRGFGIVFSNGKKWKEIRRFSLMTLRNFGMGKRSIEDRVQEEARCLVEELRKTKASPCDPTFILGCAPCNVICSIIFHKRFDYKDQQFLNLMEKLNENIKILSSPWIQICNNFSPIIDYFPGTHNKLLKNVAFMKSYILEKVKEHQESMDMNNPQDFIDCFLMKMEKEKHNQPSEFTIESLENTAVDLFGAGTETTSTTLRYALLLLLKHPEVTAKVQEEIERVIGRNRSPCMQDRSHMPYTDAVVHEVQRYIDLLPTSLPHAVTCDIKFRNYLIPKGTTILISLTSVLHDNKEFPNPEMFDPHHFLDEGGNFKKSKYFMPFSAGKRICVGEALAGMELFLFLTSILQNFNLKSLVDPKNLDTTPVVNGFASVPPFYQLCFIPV
CYP2C19 activ: activators of human cytochrome P450 2C19. activation factor at 5 µM. recombinant CYP2C19, luciferin-H EGE luminescence; hits give high values; 0 = fully inhibited enzyme, 1 = untreated enzyme. 96,000 tested, under 10 active;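 active = activation factor of at least 2 at 5 µM in the primary screen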;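 also: 0 = wells with 2.5 mM tranylcypromine and 1 = vehicle-only wells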
CYP2C9 inh: blocks human cytochrome P450 2C9; P11712; CYP2C9 Supersomes, luciferin-H conversion, luminescence; inhibition, % at 5 µM; actives 20% (n = 96,000); AID 777;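 active = blocking of liver enzyme CYP2C9 beyond about 50% at 5 µM, limit read from the data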
CD11b adhes inh: blocks human CD11b/CD18 adhesion to fibrinogen; AID 1497; K562 CD11b/CD18 adhesion to fibrinogen, ATPlite luminescence; Mn2+ added to activate the integrin; P05107+P11215; actives 0.54% (n = 93,000); inhibition, % at 10 µM;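 active = primary inhibition of 50% or more at 10 µM, then 40% or more on retest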
Starred values were filed as active, the others as inactive; / = not tested or not shown.

SMILES	CD11b adhes enh	CYP2C19 inhib	CYP2C9 act	CYP2C19 activ	CYP2C9 inh	CD11b adhes inh
Cc1cc(OCC[N+]2(C)CCCCC2)nc2ccccc12	-1.2	4.5	1	1	1.2	-4.7
O=C(N1CCCCC1)C12CC3CC(C1)CC(C(=O)N1CCCCC1)(C3)C2	-3.8	66.2*	0.4	0.3	64.2*	-5.2
O=C(Nc1ccccn1)C(F)(F)C(F)(F)C(F)(F)C(F)(F)C(=O)Nc1ccccn1	-4.0	/	/	/	/	-31.8
Oc1ccc(Nc2nc(-c3ccc(O)cc3)cs2)cc1	-4.3	29.8	1.1	0.7	-6.4	-18.9
O=C(CSc1nnc(-c2ccc(Br)cc2)o1)N1CCN(C(=O)c2ccco2)CC1	-1.1	7.8	0.9	0.9	11.1	0.7
CC1CCN(C(=O)Cn2cc3c(n2)CCCC3)CC1	2.5	55.2*	0.9	0.4	14.6	5.3
Cc1ccc(S(=O)(=O)N(C)CC(=O)NC2CC(C)(C)NC(C)(C)C2)cc1	0.0	-16.6	1.2	1.2	-17.5	2.1
COc1ccc(CC(=O)OCC(=O)Nc2ccc(Cl)cn2)cc1	3.2	30.9	0.5	0.7	48.1	-10.6
CC(C)N(Cc1nc(-c2ccc(Cl)cc2)no1)C(=O)CCCN1C(=O)c2ccccc2C1=O	2.9	88.0*	0.1	0.1	86.5*	3.6
CC1=C(C(=O)OCc2ccccc2)C(c2cccnc2)n2ncnc2N1 (centres undefined)	8.8	34.6	0.9	0.7	13.0	-19.4
COc1ccc(C(=O)/C=C(/C)N(C)C)cc1	/	14.9	1	0.9	-0.1	/
CC(=O)Nc1cccc(NC(=O)C2CC(=O)N(c3ccc(C)cc3)C2)c1 (centres undefined)	-0.2	72.4*	0.3	0.3	68.4*	-38.8
CCOCC(=O)N1CCc2ccccc21	5.4	4.5	1.1	1	-6.5	-19.8
O=C(CCC(=O)c1ccc(F)cc1)OC1CCOC1=O (centres undefined)	-1.6	78.3*	1.2	0.2	-15.6	6.4
O=C(c1ccc2nc(N3CCCCC3)sc2c1)N1CCN(Cc2ccc3c(c2)OCO3)CC1	0.8	88.7*	0.2	0.1	83.3*	8.2
COc1ccc(C)cc1NC(=O)CN1CCN(c2ccccc2F)CC1	9.2	69.7*	0.7	0.3	34.4	0.3
Cc1ccnc(N2CCC(C(=O)Nc3cccc(C(F)(F)F)c3)CC2)n1	-3.1	91.4*	1	0.1	3.8	17.5
CCOc1cc(C=C(C(=O)OC)C(=O)OC)ccc1OCc1ccc([N+](=O)[O-])cc1	0.6	22.3	0.6	0.8	38.6	18.9
Cc1cc(NC(=O)CNC(=O)C2CCCCC2)no1	-6.7	6.5	1	0.9	-1.0	-7.3
O=C(N1CCN(c2ccccc2)CC1)C12CC3CC(CC(C3)C1)C2	5.5	80.7*	0.3	0.2	66.6*	1.8
Cc1ccc(S(=O)(=O)N2CCC(C(=O)N3CCC(C(=O)NCc4cccnc4)CC3)CC2)cc1	9.8	-9.3	1.1	1.1	-7.5	-35.0
Clc1ccccc1CSc1nnc(Cn2cnc3ccccc32)n1-c1ccccc1	-0.6	60.7*	1	0.4	2.0	-2.2
CCc1ccc(/C=N/NC(=O)c2cc(C3CC3)nc3ccc(Br)cc23)s1	-5.6	9.5	0.6	0.9	36.1	17.6
OC(c1ccc(OCc2ccccc2)cc1)c1nnc(-c2ccccc2)o1 (centres undefined)	-4.6	4.1	1.1	1	-5.7	-6.6
Clc1ccc(C(c2nnnn2CCc2ccccc2)N2CCSCC2)cc1 (centres undefined)	5.7	80.0*	0.2	0.2	78.7*	-0.4
SMILES	CD11b adhes enh	CYP2C19 inhib	CYP2C9 act	CYP2C19 activ	CYP2C9 inh	CD11b adhes inh
Cn1c(CC(=O)Nc2ccccc2)nnc1SCCOc1ccccc1	-5.4	12.6	0.9	0.9	10.0	1.9
Cc1nc(CNS(=O)(=O)c2cc(C)c(C)cc2C)cs1	-1.5	87.2*	1.6	0.1	-61.7	14.0
O=C(NCc1ccc(N2CCCC2=O)cc1)Nc1ccccc1	4.7	20.7	0.7	0.8	33.6	-26.1
O=S(=O)(c1ccccc1F)N(Cc1ccco1)Cc1nnc(-c2ccccc2Br)o1	-1.9	50.1*	0.3	0.5	68.2*	0.5
NS(=O)(=O)c1ccc(NCc2cc(Cl)ccc2OCc2ccccc2F)cc1	-10.6	6.9	0.7	0.9	28.1	22.2
CCOc1cc(/C=N/NC(=O)CN2CCCCC2)ccc1OCc1ccccc1	/	-1.9	0.9	1	8.5	/
CN(Cc1nc(-c2ccccn2)no1)S(=O)(=O)c1ccc(Br)cc1	14.7	60.6*	0.4	0.4	60.6*	-48.4
Cc1ccc(-c2cc(N)n(Cc3ccc(Cl)cc3)n2)cc1	/	83.2*	0.4	0.2	61.9*	/
CC(=O)C1=C(c2ccccc2)OC(N)=C(C#N)C1c1ccccc1C (centres undefined)	2.2	/	/	/	/	4.6
N=C1C=CC=C2C1=NC1(CCCCC1)N2O	-1.6	18.2	0.8	0.8	21.5	0.1
C=CC(O)(C#CCN(CC)CC)c1ccccc1 (centres undefined)	4.1	45.3	0.9	0.5	11.5	-43.2
COc1ccc(OC)c(C(=O)COC(=O)c2ccccc2O)c1	-0.6	20.0	0.9	0.8	12.2	-17.3
CCOC(=O)C(=CNc1cc(C)nn1-c1ccc(C)cc1)C(=O)OCC	-4.5	48.3	0.4	0.5	64.7*	8.0
CCOC(=O)c1c(-c2ccc(C)o2)csc1NC(=S)NC(=O)N(C)C	/	18.0	0.5	0.8	52.8*	/
CCCC(=O)Nc1cc(Cl)ccc1N1CCN(C(=O)CC)CC1	0.1	86.3*	0.2	0.1	84.6*	-0.6
COc1cc2c(cc1OC)CN(Cc1ccc(OC)c(C)c1OC)CC2	16.2	63.7*	1.1	0.4	-10.2	-22.4
CC(NCc1ccccc1)C1COc2ccccc2O1 (centres undefined)	-1.0	51.9*	0.9	0.5	6.0	-52.3
Cc1cccc(CN2C(=O)CCSc3ccc(Cl)cc32)c1	/	67.1*	0.7	0.3	32.0	/
CCCCOC(=O)C1=C(C)Nc2ncnn2C1c1cccc(OC)c1OC (centres undefined)	/	81.7*	0.4	0.2	57.9*	/
CCOC(=O)c1oc2ccc(Br)cc2c1NC(=O)CN1CCN(C)CC1	-0.6	4.9	1	1	1.6	18.7
Cc1cccc(NS(=O)(=O)c2cccc3nsnc23)c1	/	76.4*	0.9	0.2	13.0	/
Cc1ccc(-c2ccc(=O)n(CC(=O)N3CCN(c4cccc(C)c4)C(C)C3)n2)cc1 (centres undefined)	/	26.8	0.8	0.7	18.7	/
COc1cccc2c(=O)n(CC(=O)N3CCCc4ccccc43)ccc12	5.1	86.7*	0.5	0.1	45.6	-8.6
O=S(=O)(c1ccccc1)N1CCC(n2nnc3cc(F)ccc32)CC1	-1.8	45.5	1.2	0.5	-20.7	-3.1
